# Results taken from PubChem BioAssay (EPA / NIEHS).
# Results filed as inconclusive are left out. Active and inactive are the calls of the source. Rule for the calls, unless noted: active = hit-call score of the fitted dose curve at least 0.9, where 1 is the maximum; inactive = score below 0.9.
# Tests used:
# [1] = read-out: sulfotransferase 2A1 (SULT2A1), SULT2A1 (gene 6822); experiment: LTEA_HepaRG_SULT2A1: Life Technologies and Expression Analysis (LTEA) Assay for sulfotransferase 2A1 (SULT2A1) using HepaRG (AID 2283531); conditions: mRNA level, 48 h; actives raise or lower the signal
# How it was run: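 Transcript levels of SULT2A1, quantified by qRT-PCR and normalized to three housekeeping genes, serve as the readout. Human HepaRG cultures receive test chemicals for 48 h at up to 100 uM in half-log steps, with 0.5% DMSO vehicle.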
# [2] = read-out: Transforming Growth Factor (TGFA), TGFA (gene 7039); experiment: LTEA_HepaRG_TGFA: Life Technologies and Expression Analysis (LTEA) Assay for Transforming Growth Factor (TGFA) using HepaRG (AID 2283532); conditions: mRNA level, 48 h; actives raise or lower the signal
# How it was run: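 Differentiated HepaRG cells exposed 48 hours in serum-free induction medium, 0.5% DMSO vehicle, 8-point half-log series from 100 uM, in duplicate. TGFA mRNA by TaqMan qRT-PCR, normalised to ACTB, GAPDH, POLR2A; bidirectional fit versus DMSO.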
# [3] = read-out: Transforming Growth Factor (TGFB1), TGFB1 (gene 7040); experiment: LTEA_HepaRG_TGFB1: Life Technologies and Expression Analysis (LTEA) Assay for Transforming Growth Factor (TGFB1) Transporter using HepaRG (AID 2283533); conditions: mRNA level, 48 h; actives raise or lower the signal
# How it was run: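 HepaRG, 48 h post-plating, switched to serum-free induction medium; chemicals 100 uM top, half-log, 8 pts, 0.5% DMSO, dup; 48 h exposure; RNA → Fluidigm TaqMan qRT-PCR; norm ACTB/GAPDH/POLR2A; bidirectional fit vs DMSO.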
# TIMP1, TIMP1 (gene 7076) = experiment: LTEA_HepaRG_TIMP1: Life Technologies and Expression Analysis (LTEA) Assay for TIMP1 using HepaRG (AID 2283534); conditions: mRNA level, 48 h; actives raise or lower the signal;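 note: TaqMan qRT-PCR signal normalized to ACTB GAPDH and POLR2A housekeeping genes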
# How it was run: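 Readout is TIMP1 mRNA level measured by qRT-PCR and normalized to three housekeeping genes. Human HepaRG cells were treated for 48 h in duplicate at eight concentrations up to 100 uM (0.5% DMSO); gain or loss fitted against DMSO.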
# [4] = read-out: Tumor necrosis factor receptor 1 (TNFRSF1A), TNFRSF1A (gene 7132); experiment: LTEA_HepaRG_TNFRSF1A: Life Technologies and Expression Analysis (LTEA) Assay for Tumor necrosis factor receptor 1 (TNFRSF1A) using HepaRG (AID 2283535); conditions: mRNA level, 48 h; actives raise or lower the signal
# How it was run: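 Read-out is TNFRSF1A transcript level by TaqMan qRT-PCR, normalized to three housekeeping genes, scored as gain or loss of signal versus 0.5% DMSO. Human HepaRG cells received test chemicals for 48 h at up to 100 uM (half-log series).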
# [5] = read-out: Thyroid Hormone Responsive (THRSP), THRSP (gene 7069); experiment: LTEA_HepaRG_THRSP: Life Technologies and Expression Analysis (LTEA) Assay for Thyroid Hormone Responsive (THRSP) using HepaRG (AID 2283536); conditions: mRNA level, 48 h; actives raise or lower the signal
# How it was run: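 Differentiated HepaRG cells treated 48 h in serum-free induction medium with 8 half-log concentrations up to 100 uM (0.5% DMSO), duplicates. THRSP mRNA by TaqMan qRT-PCR normalised to ACTB, GAPDH, POLR2A; bidirectional fit versus DMSO.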
# [6] = read-out: Cellular tumor antigen p53 (Homo sapiens) (UniProt P04637); experiment: LTEA_HepaRG_TP53: Life Technologies and Expression Analysis (LTEA) Assay for Tumor Protein P53 (TP53) using HepaRG (AID 2283537); conditions: mRNA level, 48 h; actives raise or lower the signal
# How it was run: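 Differentiated HepaRG cells in serum-free induction medium exposed 48 h in duplicate to 8 half-log concentrations, top 100 uM, 0.5% DMSO. TP53 mRNA by TaqMan qRT-PCR (Fluidigm), normalized to ACTB, GAPDH, POLR2A; fitted bidirectionally versus DMSO.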
# [7] = read-out: UDP glucuronosyltransferase (UGT1A1), UGT1A1 (gene 54658); experiment: LTEA_HepaRG_UGT1A1: Life Technologies and Expression Analysis (LTEA) Assay for UDP glucuronosyltransferase (UGT1A1) using HepaRG (AID 2283538); conditions: mRNA level, 48 h; actives raise or lower the signal
# How it was run: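 Human liver HepaRG cultures receive test chemical for 48 h, up to 100 uM in 0.5% DMSO, with phenobarbital induction controls. UGT1A1 mRNA is measured by qRT-PCR and normalized to ACTB, GAPDH and POLR2A.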
# [8] = read-out: UDP glucuronosyltransferase (UGT1A6), UGT1A6 (gene 54578); experiment: LTEA_HepaRG_UGT1A6: Life Technologies and Expression Analysis (LTEA) Assay for UDP glucuronosyltransferase (UGT1A6) using HepaRG (AID 2283539); conditions: mRNA level, 48 h; actives raise or lower the signal
# How it was run: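 HepaRG, 48 h post-plating switch to serum-free induction medium; chemical 48 h, 100 uM top, half-log x8, duplicate, 0.5% DMSO. Phenobarbital 1mM induction control. UGT1A6 mRNA by TaqMan qRT-PCR; gain/loss fit vs DMSO.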
# [9] = read-out: X-box binding protein 1 (XBP1), XBP1 (gene 7494); experiment: LTEA_HepaRG_XBP1: Life Technologies and Expression Analysis (LTEA) Assay for X-box binding protein 1 (XBP1) using HepaRG (AID 2283540); conditions: mRNA level, 48 h; actives raise or lower the signal
# How it was run: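 Transcript levels of XBP1, measured by qRT-PCR and normalised to three housekeeping genes, were fitted bidirectionally relative to 0.5% DMSO controls. Human HepaRG cells received eight-point half-log dilutions from 100 uM for 48 h.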
# [10] = LTEA_HepaRG_LDH_cytotoxicity: Cytotoxicity Assessment in the Life Technologies and Expression Analysis (LTEA) Assay (AID 2283563; active = hit-call score of the fitted dose curve at least 0.9, where 1 is the maximum)
# How it was run: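 Cells were thawed and plated for 48 h. Medium was then replaced with serum-free induction medium. Chemicals (8 half-log points, maximum 100 uM, 0.5% DMSO) were added in duplicate for 48 h, after which spent medium was assayed for LDH.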
# [11] = TOX21_p53_BLA_p2_viability: Viability Assessment in the Tox21 HCT-116 p53 Agonism Beta-lactamase Assay, Phase 2 (AID 2283591; active = hit-call score of the fitted dose curve at least 0.9, where 1 is the maximum;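 note: compound exposure lasted 16 h at 37 °C; actives lower the ATP signal meaning cytotoxicity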)
# How it was run: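 HCT116 p53-bla cells, 4000/well, dosed after 5 h plating (217-fold dilution of DMSO stocks) and incubated 16 h at 37C. Viability taken as cellular ATP by CellTiter-Glo luminescence after 30 min RT; signal loss marks cytotoxicity.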
# [12] = molecular target: Cellular tumor antigen p53 (Homo sapiens) (UniProt P04637); experiment: TOX21_p53_BLA_p2_ratio: Tox21 HCT-116 p53 Agonism Beta-lactamase Assay, Ratio, Phase 2 (AID 2283592; active = hit-call score of the fitted dose curve at least 0.9, where 1 is the maximum)
# How it was run: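 HCT116 p53-bla; 4000 cells/well; 5 h pre-incubation; cpd in DMSO, 217-fold dilution; 16 h 37C/5% CO2; CCF4-AM 2 h RT; Ex 405, Em 460/530 ratio; DMSO = baseline; positive fitting direction.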
# [13] = TOX21_p53_BLA_p3_viability: Viability Assessment in the Tox21 HCT-116 p53 Agonism Beta-lactamase Assay, Phase 3 (AID 2283593; active = hit-call score of the fitted dose curve at least 0.9, where 1 is the maximum;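 note: cells exposed to compound for 16 h before reading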)
# How it was run: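 HCT116 cells, 4000/well, dosed 5 h after plating by pin transfer (217-fold dilution from DMSO stock) and incubated 16 h at 37C, 5% CO2. Viability read as ATP luminescence with CellTiter-Glo after 30 min at room temperature.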
# [14] = molecular target: Cellular tumor antigen p53 (Homo sapiens) (UniProt P04637); experiment: TOX21_p53_BLA_p3_ratio: Tox21 HCT-116 p53 Agonism Beta-lactamase Assay, Ratio, Phase 3 (AID 2283596; active = hit-call score of the fitted dose curve at least 0.9, where 1 is the maximum)
# How it was run: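 HCT116 p53-bla cells (4000/well) given compound in DMSO (217-fold dilution) after 5 h, incubated 16 h at 37C. CCF4-AM substrate 2 h at room temperature; 460/530 nm emission ratio, gain fitted against DMSO.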
# [15] = TOX21_p53_BLA_p4_viability: Viability Assessment in the Tox21 HCT-116 p53 Agonism Beta-lactamase Assay, Phase 4 (AID 2283597; active = hit-call score of the fitted dose curve at least 0.9, where 1 is the maximum;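 note: hits lower the luminescence signal meaning cytotoxicity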)
# How it was run: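 Cells plated, 5 h pre-incubation; DMSO compounds pinned (217-fold dilution); 16 h, 37C/5% CO2; CCF4-AM 2 h RT; CellTiter-Glo 30 min RT; luminescence read.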
# [16] = molecular target: Cellular tumor antigen p53 (Homo sapiens) (UniProt P04637); experiment: TOX21_p53_BLA_p5_ratio: Tox21 HCT-116 p53 Agonism Beta-lactamase Assay, Ratio, Phase 5 (AID 2283599; active = hit-call score of the fitted dose curve at least 0.9, where 1 is the maximum)
# How it was run: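 HCT-116 p53-bla cells (4000/well) plated 5 h, dosed with compound (217-fold DMSO dilution) for 16 h at 37 C; CCF4-AM substrate 2 h at room temperature. Activity is the 460/530 nm emission ratio (405 nm excitation), fitted in gain-of-signal direction versus DMSO.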
# [17] = TOX21_p53_BLA_p5_viability: Viability Assessment in the Tox21 HCT-116 p53 Agonism Beta-lactamase Assay, Phase 5 (AID 2283600; active = hit-call score of the fitted dose curve at least 0.9, where 1 is the maximum)
# How it was run: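 4000 cells/well; 5 h pre-incubation; DMSO compounds pin-transferred, 217-fold dilution; 16 h, 37C/5% CO2; CCF4-AM 2 h RT; CellTiter-Glo 30 min RT; luminescence.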
# Sequence of Cellular tumor antigen p53 (Homo sapiens) (P04637 whole entry, looked up): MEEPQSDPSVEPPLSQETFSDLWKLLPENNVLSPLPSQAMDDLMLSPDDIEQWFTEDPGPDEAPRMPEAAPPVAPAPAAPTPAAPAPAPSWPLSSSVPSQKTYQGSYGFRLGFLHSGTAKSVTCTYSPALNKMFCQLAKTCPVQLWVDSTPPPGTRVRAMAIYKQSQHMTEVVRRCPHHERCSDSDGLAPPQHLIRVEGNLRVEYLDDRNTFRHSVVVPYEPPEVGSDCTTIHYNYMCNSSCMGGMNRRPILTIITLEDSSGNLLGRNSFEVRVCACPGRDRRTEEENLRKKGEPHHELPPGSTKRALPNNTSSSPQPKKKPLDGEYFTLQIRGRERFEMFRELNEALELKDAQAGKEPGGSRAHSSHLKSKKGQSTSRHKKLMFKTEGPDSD
structure (smiles),measurement,setting,value
c1cc[n+]2c(c1)-c1cccc[n+]1CC2,outcome,[1],inactive
same,outcome,[2],inactive
same,outcome,[3],inactive
same,outcome,"TIMP1, TIMP1 (gene 7076)",inactive
same,outcome,[4],inactive
same,outcome,[5],inactive
same,outcome,[6],inactive
same,outcome,[7],inactive
same,outcome,[8],inactive
same,outcome,[9],inactive
same,outcome,[10],inactive
same,outcome,[11],inactive
same,outcome,[12],inactive
same,outcome,[13],inactive
same,outcome,[14],inactive
same,AC50,[15],20 µM (active)
same,outcome,[16],inactive
same,outcome,[17],inactive
